Several values for one entry are separate records, joined by “and”; a condition that tells them apart may be missing. Equal entries are not always repeated. Inconclusive results are not listed. More than one record can exist for a structure, and the calls need not agree. Activity calls are given as the source filed them. Rule for the calls, unless noted: active = hit-call score of the fitted dose curve at least 0.9, where 1 is the maximum; inactive = score below 0.9.
Legend:
[1] = CCTE_Shafer_MEA_acute_cross_correlation_area: CCTE's Neural Acute Assay for Area of Cross Correlation, Shafer Lab (AID 2284024);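 note: area under pooled inter-electrode spike cross-correlation near zero lag as percent change from own baseline; curves fitted for loss of cross-correlation area so actives lower synchrony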
Summary of the method: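 Primary rat cortical neurons on 48-well MEA plates (16 electrodes/well) were recorded 40 min at baseline on DIV 13 or 15, then 40 min with compound (0.03-40 uM) at 37 C; cross-correlation area expressed as percent change from baseline.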

[2] = CCTE_Shafer_MEA_acute_synchrony_index: CCTE's Neural Acute Assay for Synchrony, Shafer Lab (AID 2284027);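 note: network synchrony index of spontaneous spiking in primary rat cortical neurons on MEAs; fitted for loss of signal so actives lower synchrony relative to DMSO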
Summary of the method: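 Primary rat cortical neurons on 16-electrode MEA wells were recorded 40 min at baseline (DIV 13 or 15) and 40 min after compound (0.03-40 uM) at 37 C. Synchrony index (0-1) expressed as percent change from baseline, versus DMSO.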

[3] = molecular target: Estrogen receptor (Homo sapiens) (UniProt P03372); assay: CCTE_Deisenroth_AIME_384WELL_LUC_Active: CCTE's 384-well Estrogen Receptor Transactivation Assay with AIME metabolic competence (ERTA luciferase; metabolism positive), Deisenroth Lab (AID 2284030; active = hit-call score of the fitted dose curve at least 0.9, where 1 is the maximum)
Estrogen receptor (Homo sapiens), sequence (P03372 whole entry, looked up): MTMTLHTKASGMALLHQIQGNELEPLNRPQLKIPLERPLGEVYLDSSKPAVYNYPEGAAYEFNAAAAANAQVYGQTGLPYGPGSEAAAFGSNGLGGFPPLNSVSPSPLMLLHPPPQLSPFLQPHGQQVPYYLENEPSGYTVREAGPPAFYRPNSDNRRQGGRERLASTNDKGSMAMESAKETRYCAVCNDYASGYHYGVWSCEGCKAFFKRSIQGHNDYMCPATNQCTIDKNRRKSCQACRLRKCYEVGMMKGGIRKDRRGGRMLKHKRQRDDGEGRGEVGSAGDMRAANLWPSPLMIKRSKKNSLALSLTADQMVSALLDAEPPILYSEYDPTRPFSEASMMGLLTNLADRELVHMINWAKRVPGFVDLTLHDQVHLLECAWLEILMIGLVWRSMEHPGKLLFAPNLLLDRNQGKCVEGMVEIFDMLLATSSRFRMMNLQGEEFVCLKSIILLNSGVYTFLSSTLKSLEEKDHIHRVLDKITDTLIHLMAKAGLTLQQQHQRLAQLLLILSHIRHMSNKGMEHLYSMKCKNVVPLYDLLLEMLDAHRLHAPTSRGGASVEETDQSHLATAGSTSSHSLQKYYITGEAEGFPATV
Summary of the method: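 Test chemicals (10-point series, 0.002 - 200 uM) were preincubated 2 hours with alginate-immobilized phenobarbital/beta-naphthoflavone-induced male Sprague Dawley rat liver S9; conditioned medium then went onto VM7Luc4E2 breast cells for 24 hour. Luciferase gain-of-signal fitted relative to 17beta-estradiol.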

[4] = molecular target: Estrogen receptor (Homo sapiens) (UniProt P03372); assay: CCTE_Deisenroth_AIME_384WELL_LUC_Inactive: CCTE's 384-well Estrogen Receptor Transactivation Assay without AIME metabolic competence (ERTA luciferase; metabolism negative), Deisenroth Lab (AID 2284038; active = hit-call score of the fitted dose curve at least 0.9, where 1 is the maximum;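 note: VM7Luc4E2 breast cells given medium preincubated 2 h with S9-free microspheres; hits raise estrogen receptor luciferase signal so potencies reflect agonists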)
Summary of the method: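 Chemicals (10-point series, 0.002 - 200 uM) were incubated 2 hours with alginate-water microsphere lids lacking S9, then the conditioned medium was transferred to VM7Luc4E2 breast cells for 24 hour. Luciferase induction was read by bioluminescence, fitted upward relative to 17beta-estradiol.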

[5] = molecular target: Estrogen receptor (Homo sapiens) (UniProt P03372); assay: CCTE_Deisenroth_AIME_384WELL_LUC_Shift: CCTE's 384-well Estrogen Receptor Transactivation Assay with AIME metabolic competence data shift (ERTA luciferase; difference in metabolism positive and negative), Deisenroth Lab (AID 2284041);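 note: shift is response with S9 minus without S9 so positive means metabolism raised ER signal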
Summary of the method: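 Chemicals (0.002–200 uM, 10 points) pre-incubated 2 h with alginate-encapsulated induced male Sprague Dawley rat liver S9 or S9-free, then medium applied 24 h to VM7Luc4E2 cells; luciferase. Endpoint is per-concentration difference, S9-positive minus negative.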

[6] = molecular target: Estrogen receptor (Homo sapiens) (UniProt P03372); assay: CCTE_Deisenroth_AIME_96WELL_LUC_Active: CCTE's 96-well Estrogen Receptor Transactivation Assay with AIME metabolic competence (ERTA luciferase; metabolism positive), Deisenroth Lab (AID 2284023; active = hit-call score of the fitted dose curve at least 0.9, where 1 is the maximum)
Summary of the method: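 Chemicals pre-incubated 2 h with alginate-immobilized phenobarbital/beta-naphthoflavone-induced male Sprague Dawley rat liver S9, then medium transferred to VM7Luc4E2 cells for 24 h luciferase read-out. 10-point series 0.002 - 200 uM; fitted relative to 17beta-estradiol.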

[7] = molecular target: Estrogen receptor (Homo sapiens) (UniProt P03372); assay: CCTE_Deisenroth_AIME_96WELL_LUC_Inactive: CCTE's 96-well Estrogen Receptor Transactivation Assay without AIME metabolic competence (ERTA luciferase; metabolism negative), Deisenroth Lab (AID 2284025; active = hit-call score of the fitted dose curve at least 0.9, where 1 is the maximum)
Summary of the method: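 VM7Luc4E2 breast cells, luciferase read 24 h after dosing with medium pre-incubated 2 h on alginate-water lids (metabolism negative). 10-point series 0.002–200 uM, single technical replicate, n≥4; fit relative to 17beta-estradiol.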

[8] = CCTE_Deisenroth_AIME_96WELL_CTox_Active: Cytotoxicity Assessment (CTOX) in CCTE's 96-well Estrogen Receptor Transactivation Assay with AIME metabolic competence (metabolism positive), Deisenroth Lab (AID 2284028; active = hit-call score of the fitted dose curve at least 0.9, where 1 is the maximum)
Summary of the method: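 Chemicals (0.002–200 uM) were first incubated 2 h with alginate-immobilized phenobarbital/beta-naphthoflavone-induced male rat liver S9; conditioned medium then went onto VM7Luc4E2 cells for 24 h, with viability read by protease-substrate fluorescence, fitted bidirectionally.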

[9] = CCTE_Deisenroth_AIME_96WELL_CTox_Inactive: Cytotoxicity Assessment (CTOX) in CCTE's 96-well Estrogen Receptor Transactivation Assay without AIME metabolic competence (metabolism negative), Deisenroth Lab (AID 2284029; active = hit-call score of the fitted dose curve at least 0.9, where 1 is the maximum)
Summary of the method: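 Chemicals (10-point series, 0.002-200 uM) were incubated 2 h with alginate-water microspheres lacking S9. The conditioned medium was then transferred onto VM7Luc4E2 cells for 24 h. Viability was measured by protease-substrate cleavage to a fluorescent probe, with loss of signal fitted bidirectionally; n≥4 experimental replicates.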

[10] = CCTE_Shafer_MEA_dev_per_burst_spike_percent: CCTE's Neural Network Formation Assay for Percent of Spikes in a Burst, Shafer Lab (AID 2284032);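 for AC50: fitted as a decrease in burst spike percentage below DMSO baseline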
Summary of the method: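 Rat primary cortical neurons on 16-electrode MEA wells, dosed from plating day 0 for 12 days with renewal on DIV 5 and 9; spikes-in-bursts percentage averaged over bursting electrodes, collapsed as AUC across days 5, 7, 9, 12; loss direction versus DMSO.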

[11] = CCTE_Shafer_MEA_dev_active_electrodes_number: CCTE's Neural Network Formation Assay for Number of Active Electrodes, Shafer Lab (AID 2284040; active = hit-call score of the fitted dose curve at least 0.9, where 1 is the maximum;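 for AC50: potency for loss of active electrodes versus DMSO so lower counts are hits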)
Summary of the method: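 Rat cortical primary cultures, 1.5 x 10^5 cells/well, PEI-coated MEA, laminin drop. Continuous exposure DIV 0–12; full media/compound change DIV 5, 9. Readout: electrodes with mean firing ≥5 spikes/min; AUC across days; loss vs DMSO.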

[12] = CCTE_Shafer_MEA_dev_burst_rate: CCTE's Neural Network Formation Assay for Burst Rate, Shafer Lab (AID 2284042);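 for AC50: potency for loss of burst rate below DMSO control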
Summary of the method: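 Cells plated, treated day 0; recorded DIV 5, 7, 9, 12; fed and re-treated DIV 5, 9. Endpoint: bursts per recording time, active-electrode well mean, trapezoidal AUC, fitted in decreasing direction against DMSO baseline.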

[13] = CCTE_Shafer_MEA_dev_per_burst_interspike_interval: CCTE's Neural Network Formation Assay for Burst Interspike Interval, Shafer Lab (AID 2284044);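 note: mean spike spacing inside bursts as AUC over recordings on days 5 7 9 12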;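 for AC50: potency for a decrease of within-burst interspike interval below DMSO level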
Summary of the method: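 Rat cortical primary cultures, 16 electrodes/well; compound from plating, renewed with full media change DIV 5 and 9. Spikes via adaptive detector; per-burst ISI well-mean over active bursting electrodes; AUC of DIV 5/7/9/12 recordings; loss-direction fit vs DMSO.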

[14] = CCTE_Shafer_MEA_dev_burst_duration_mean: CCTE's Neural Network Formation Assay for Mean Burst Duration, Shafer Lab (AID 2284045);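 for AC50: curve fitted for loss meaning shorter burst duration than DMSO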
Summary of the method: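 Primary rat cortical neurons on 48-well 16-electrode MEA plates, exposed from day 0 with renewal at DIV 5 and 9; spontaneous activity recorded on days 5, 7, 9, 12. Well-mean burst duration across bursting electrodes, collapsed as trapezoidal AUC; DMSO baseline.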

[15] = CCTE_Shafer_MEA_dev_interburst_interval_mean: CCTE's Neural Network Formation Assay for Mean Interburst Interval, Shafer Lab (AID 2284046);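 note: well-mean interburst interval of bursting electrodes as AUC over four recording days; curve fitted for decrease in interburst interval relative to DMSO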
Summary of the method: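 Developing rat cortical networks on 48-well MEAs receive compound from the day of plating. Burst intervals from each active electrode are averaged per well, and AUC over the recording days is fitted in the negative direction against DMSO.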

[16] = CCTE_Shafer_MEA_dev_inter_network_spike_interval_mean: CCTE's Neural Network Formation Assay for Mean Inter-network Spike Interval, Shafer Lab (AID 2284047);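 for AC50: potency for a decrease in mean inter-network spike interval below DMSO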
Summary of the method: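 Rat cortical cultures, 1.5 x 10^5 cells/well on 48-well MEA plates; continuous exposure days 0–12, medium and compound refreshed DIV 5, 9. Mean time between consecutive network-spike peaks; AUC across DIV 5/7/9/12; DMSO baseline, negative fitting direction.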

[17] = CCTE_Shafer_MEA_dev_network_spike_number: CCTE's Neural Network Formation Assay for Number of Network Spikes, Shafer Lab (AID 2284048);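 note: synchronized bursts across electrodes counted on days 5 7 9 12 and integrated as AUC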;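 for AC50: fit as a loss of signal meaning fewer network spikes than DMSO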
Summary of the method: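 Primary rat cortical neurons on PEI/laminin 48-well MEA plates, dosed from plating day 0 for 12 days, renewed at DIV 5 and 9. Network spike counts recorded DIV 5, 7, 9, 12, collapsed as trapezoidal AUC; DMSO baseline.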

[18] = CCTE_Shafer_MEA_dev_network_spike_peak: CCTE's Neural Network Formation Assay for Mean Number of Electrodes in Network Spike, Shafer Lab (AID 2284049);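 for AC50: fitted for loss of signal meaning fewer electrodes in network spikes than DMSO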
Summary of the method: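 Network-spike peak electrode count from recordings on days 5, 7, 9 and 12 was combined as trapezoidal area under the curve. Rat cortical cultures were treated continuously from plating, with compound renewed at each feed (DIV 5, 9); fits versus DMSO.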

[19] = CCTE_Deisenroth_AIME_384WELL_CTox_Active: Cytotoxicity Assessment (CTOX) in CCTE's 384-well Estrogen Receptor Transactivation Assay with AIME metabolic competence (metabolism positive), Deisenroth Lab (AID 2284037; active = hit-call score of the fitted dose curve at least 0.9, where 1 is the maximum;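 note: activity means signal loss indicating cell death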)
Summary of the method: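 Chemicals pre-incubated 2 hours with alginate-immobilised phenobarbital/beta-naphthoflavone-induced male Sprague Dawley rat liver S9, then conditioned medium applied 24 hour to VM7Luc4E2 cells. Viability by fluorogenic protease substrate; 10-point series 0.002 - 200 uM.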

Measured: AC50

O=C(O)c1nc(Cl)ccc1Cl
inactive: [1] | [2] | [3] | [4] | [5]

CC1COC(Cn2cncn2)(c2ccc(Oc3ccc(Cl)cc3)cc2Cl)O1 (centres undefined)
active: [2] 11.5 µM
inactive: [1]

CS/C(C)=N/OC(=O)N(C)SN(C)C(=O)O/N=C(\C)SC
inactive: [1]
active: [2] 27.8 µM

CCCN(CCC)c1c([N+](=O)[O-])cc(S(N)(=O)=O)cc1[N+](=O)[O-]
active: [2] 5 µM
inactive: [1]

CCCCC(CC)COC(=O)c1ccccc1C(=O)OCC(CC)CCCC (centres undefined)
inactive: [6] | [7] | [8] | [9] | [10] | [11] | [12] | [13] | [14] | [15] | [16] | [17]
active: [10] 15 µM and 9.27 µM | [11] 15 µM and 7.34 µM | [12] 2.98 µM and 6.34 µM | [13] 9.06 µM | [14] 3.18 µM | [15] 12.6 µM | [17] 2.32 µM and 12.8 µM | [18] 15 µM and 423 nM and 8.09 µM

CCNc1nc(Cl)nc(NC(C)C)n1
active: [2] 20 µM
not listed: [3] | [8] | [9]
inactive: all other assays above

CCCCOC(=O)c1ccccc1C(=O)OCCCC
inactive: [6] | [8] | [12] | [13] | [14] | [15] | [16] | [17]
active: [7] 34.1 µM | [10] 75.3 µM | [11] 75.1 µM | [18] 74.9 µM

Cc1ccc(-c2c(Cl)nc(C#N)n2S(=O)(=O)N(C)C)cc1
active: [10] 18.3 µM | [11] 39 µM | [12] 15.2 µM | [17] 30.2 µM | [18] 21.8 µM
inactive: [1] | [2] | [13] | [14] | [15] | [16]

CN(C)C(=S)SSC(=S)N(C)C
active: [10] 0.0103 µM | [11] 0.011 µM | [12] 0.0127 µM | [13] 0.0227 µM | [14] 0.00155 µM | [15] 0.0116 µM | [16] 0.0116 µM | [17] 0.00554 µM | [18] 0.0107 µM

Source: PubChem BioAssay (EPA / NIEHS)
